# Compounds without any hit were thinned out: in the full panel of roughly 79,000, 15% have a hit. Unmarked numbers belong to inactive results. The source made the active and inactive calls. No stated cut-off is given here; in the data, active means growth inhibition above about 70%; inactive means the rest.
# What was measured:
# [1] = NCI Yeast Anticancer Drug Screen. Data for the rad52 strain (AID 147);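 further: 0% = growth of vehicle-treated control cultures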; conditions: S. cerevisiae rad52 mutant growth inhibition, hits give high values
# Summary of the method: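 Genetically altered yeast (DNA damage repair defect) treated with compound; inhibition calculated relative to vehicle.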
# [2] = NCI Yeast Anticancer Drug Screen. Data for the wt1 strain (AID 149);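 further: 0% = growth of vehicle-treated wt1 cultures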; conditions: S. cerevisiae wt1 strain (SPY 50644) growth inhibition, hits give high values
# Summary of the method: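 Readout: yeast growth inhibition, normalised to vehicle controls, in the wt1 strain exposed to test compounds.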
# [3] = NCI Yeast Anticancer Drug Screen. Data for the rad50EPP+ strain (AID 151);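 further: 0% = growth of vehicle-treated control cultures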; conditions: S. cerevisiae rad50 mutant strain, hits give high values
# Summary of the method: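 Strain rad50EPP+; compound exposure; % growth inhibition vs vehicle.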
# [4] = NCI Yeast Anticancer Drug Screen. Data for the mgt1 strain (AID 153); conditions: S. cerevisiae mgt1 mutant growth inhibition, hits give high values
# Summary of the method: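 Read-out: yeast growth inhibition vs vehicle control. Strain mgt1, drawn from a panel altered in DNA damage repair or cell cycle control.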
# [5] = NCI Yeast Anticancer Drug Screen. Data for the rad50 strain (AID 155);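 further: 0% = growth of vehicle-only cultures of the same strain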; conditions: S. cerevisiae rad50 strain growth inhibition, hits give high values
# Summary of the method: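 Compounds were tested on a yeast strain with an engineered DNA damage repair alteration; the reported value is growth inhibition normalised to vehicle treatment.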
# [6] = NCI Yeast Anticancer Drug Screen. Data for the mec2-1 strain (AID 157); conditions: S. cerevisiae mec2-1 strain, hits give high values
# Summary of the method: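 Cells of the genetically defined mec2-1 yeast strain are incubated with test compound. Inhibition of growth is calculated against vehicle-treated controls.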
# [7] = NCI Yeast Anticancer Drug Screen. Data for the rad14 strain (AID 159);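 further: 0% = growth of vehicle-treated control cultures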; conditions: S. cerevisiae rad14 strain growth inhibition, hits give high values
# Summary of the method: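 Compound-treated yeast with a defined DNA-repair lesion; growth inhibition normalised to vehicle-treated cultures.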
# [8] = NCI Yeast Anticancer Drug Screen. Data for the sgs1 mgt1 strain (AID 161);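 further: 0% = growth of cultures given vehicle only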; conditions: S. cerevisiae sgs1 mgt1 strain, hits give high values
# Summary of the method: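 Inhibition of yeast growth, normalised to vehicle-treated controls, is reported for a strain bearing genetic alterations in DNA damage repair.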
# [9] = NCI Yeast Anticancer Drug Screen. Data for the CLN2oe strain (AID 163);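 further: 0% = growth of vehicle-only control cultures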; conditions: S. cerevisiae CLN2oe strain, hits give high values
# Summary of the method: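 Strain altered in cell-cycle control, incubated with compound; growth compared to solvent-treated controls.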
# [10] = NCI Yeast Anticancer Drug Screen. Data for the cln2 rad14 strain (AID 165);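 further: 0% = growth equal to vehicle treated cultures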; conditions: S. cerevisiae cln2 rad14 strain, hits give high values
# Summary of the method: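 The screen exposed genetically defined yeast (cln2 rad14) to test compounds and scored growth inhibition relative to vehicle-treated controls.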
# [11] = NCI Yeast Anticancer Drug Screen. Data for the bub3 strain (AID 167); conditions: S. cerevisiae bub3 mutant strain, hits give high values
# Summary of the method: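 Growth of a checkpoint-deficient yeast mutant is measured after compound exposure. Values represent inhibition relative to vehicle.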
# [12] = NCI Yeast Anticancer Drug Screen. Data for the wt2 strain (AID 169);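 further: 0% = growth of vehicle-treated yeast cultures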; conditions: S. cerevisiae wt2 strain growth inhibition, hits give high values
# Summary of the method: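 Steps: yeast strain treated with compound; growth recorded; inhibition calculated relative to cultures given vehicle alone.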
# [13] = NCI Yeast Anticancer Drug Screen. Data for the mlh1 strain (AID 171);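 further: 0% = growth of vehicle-treated control cultures of the same strain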; conditions: S. cerevisiae mlh1 strain growth inhibition, hits give high values
# Summary of the method: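 Yeast screen: mutant strain plus compound, growth scored against vehicle control wells.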
# [14] = NCI Yeast Anticancer Drug Screen. Data for the sgs1 strain (AID 173);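 further: 0% = growth of vehicle-only control cultures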; conditions: S. cerevisiae sgs1 mutant, hits give high values
# Summary of the method: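 Inhibition of yeast growth served as the measure. The mutant strain was treated with each compound, and growth was normalised to cultures receiving vehicle alone.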
# [15] = NCI Yeast Anticancer Drug Screen. Data for the mlh1 rad18 strain (AID 175); conditions: S. cerevisiae mlh1 rad18 strain growth inhibition, hits give high values
# Summary of the method: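 Compound-treated yeast growth, normalised to vehicle controls. Strain bears defined DNA repair mutations.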
# [16] = NCI Yeast Anticancer Drug Screen. Data for the rad18 strain (AID 177); conditions: S. cerevisiae rad18 mutant growth inhibition, hits give high values
# Summary of the method: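 Inhibition values reflect reduced yeast growth compared with vehicle-treated controls, using a strain engineered with a DNA damage repair defect.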
# [17] = at 5.0 µM (retest, dose inferred, filed as 0.5)
# [18] = at 50.0 µM (retest, dose inferred, filed as 5.0)
smiles,measurement,setting,value
O=C(Cc1ccccc1)NNc1nc(NNC(=O)c2ccncc2)nc(Nc2ccc([N+](=O)[O-])cc2)n1,growth inhibition,[1]; at 1.2 µM,23%
same,growth inhibition,[1]; at 3.7 µM,29%
same,growth inhibition,[1]; at 11.0 µM,68%
same,growth inhibition,[1]; at 33.0 µM,59%
same,growth inhibition,[1]; at 100.0 µM,54%
same,growth inhibition,[2]; at 1.2 µM,-81%
same,growth inhibition,[2]; at 3.7 µM,3%
same,growth inhibition,[2]; at 11.0 µM,12%
same,growth inhibition,[2]; at 33.0 µM,19%
same,growth inhibition,[2]; at 100.0 µM,17%
same,growth inhibition,[3]; at 1.2 µM,4%
same,growth inhibition,[3]; at 3.7 µM,10%
same,growth inhibition,[3]; at 11.0 µM,11%
same,growth inhibition,[3]; at 33.0 µM,11%
same,growth inhibition,[3]; at 100.0 µM,-3%
same,growth inhibition,[4]; at 1.2 µM,4%
same,growth inhibition,[4]; at 3.7 µM,13%
same,growth inhibition,[4]; at 11.0 µM,52%
same,growth inhibition,[4]; at 33.0 µM,62%
same,growth inhibition,[4]; at 100.0 µM,56%
same,growth inhibition,[5]; at 1.2 µM,2%
same,growth inhibition,[5]; at 3.7 µM,9%
same,growth inhibition,[5]; [17],8%
same,growth inhibition,[5]; at 11.0 µM,21%
same,growth inhibition,[5]; at 33.0 µM,25%
same,growth inhibition,[5]; [18],54%
same,growth inhibition,[5]; at 50.0 µM,71.5% (active)
same,growth inhibition,[5]; at 100.0 µM,21%
same,growth inhibition,[6]; at 1.2 µM,3%
same,growth inhibition,[6]; at 3.7 µM,9%
same,growth inhibition,[6]; [17],3%
same,growth inhibition,[6]; at 11.0 µM,27%
same,growth inhibition,[6]; at 33.0 µM,34%
same,growth inhibition,[6]; [18],18%
same,growth inhibition,[6]; at 50.0 µM,47%
same,growth inhibition,[6]; at 100.0 µM,23%
same,growth inhibition,[7]; at 1.2 µM,-3%
same,growth inhibition,[7]; at 3.7 µM,2%
same,growth inhibition,[7]; at 11.0 µM,12%
same,growth inhibition,[7]; at 33.0 µM,14%
same,growth inhibition,[7]; at 100.0 µM,11%
same,growth inhibition,[8]; [17],0%
same,growth inhibition,[8]; [18],41%
same,growth inhibition,[8]; at 50.0 µM,87.3% (active)
same,growth inhibition,[9]; at 1.2 µM,-8%
same,growth inhibition,[9]; at 3.7 µM,-4%
same,growth inhibition,[9]; at 11.0 µM,8%
same,growth inhibition,[9]; at 33.0 µM,11%
same,growth inhibition,[9]; at 100.0 µM,7%
same,growth inhibition,[10]; [17],42%
same,growth inhibition,[10]; [18],3%
same,growth inhibition,[10]; at 50.0 µM,64.3%
same,growth inhibition,[11]; at 1.2 µM,-2%
same,growth inhibition,[11]; at 3.7 µM,-4%
same,growth inhibition,[11]; [17],6%
same,growth inhibition,[11]; at 11.0 µM,11%
same,growth inhibition,[11]; at 33.0 µM,17%
same,growth inhibition,[11]; [18],40%
same,growth inhibition,[11]; at 50.0 µM,77.7% (active)
same,growth inhibition,[11]; at 100.0 µM,15%
same,growth inhibition,[12]; at 1.2 µM,-3%
same,growth inhibition,[12]; at 3.7 µM,10%
same,growth inhibition,[12]; at 11.0 µM,41%
same,growth inhibition,[12]; at 33.0 µM,57%
same,growth inhibition,[12]; at 100.0 µM,61%
same,growth inhibition,[13]; at 1.2 µM,-3%
same,growth inhibition,[13]; at 3.7 µM,8%
same,growth inhibition,[13]; at 11.0 µM,42%
same,growth inhibition,[13]; at 33.0 µM,58%
same,growth inhibition,[13]; at 100.0 µM,55%
same,growth inhibition,[14]; at 1.2 µM,10%
same,growth inhibition,[14]; at 3.7 µM,32%
same,growth inhibition,[14]; at 11.0 µM,63%
same,growth inhibition,[14]; at 33.0 µM,69%
same,growth inhibition,[14]; at 100.0 µM,64%
same,growth inhibition,[15]; [17],7%
same,growth inhibition,[15]; [18],36%
same,growth inhibition,[15]; at 50.0 µM,86.2% (active)
same,growth inhibition,[16]; at 1.2 µM,9%
same,growth inhibition,[16]; at 3.7 µM,26%
same,growth inhibition,[16]; at 11.0 µM,50%
same,growth inhibition,[16]; at 33.0 µM,57%
same,growth inhibition,[16]; at 100.0 µM,49%
COc1ccc2c3c1OC(C)C31CC(=O)CCC1CC2 (stereo unspecified),growth inhibition,[1]; at 1.2 µM,-4%
same,growth inhibition,[1]; at 3.7 µM,-1%
same,growth inhibition,[1]; at 11.0 µM,4%
same,growth inhibition,[1]; at 33.0 µM,2%
same,growth inhibition,[1]; at 100.0 µM,15%
same,growth inhibition,[2]; at 1.2 µM,-3%
same,growth inhibition,[2]; at 3.7 µM,-4%
same,growth inhibition,[2]; at 11.0 µM,-5%
same,growth inhibition,[2]; at 33.0 µM,-5%
same,growth inhibition,[2]; at 100.0 µM,-3%
same,growth inhibition,[3]; at 1.2 µM,-5%
same,growth inhibition,[3]; at 3.7 µM,1%
same,growth inhibition,[3]; at 11.0 µM,6%
same,growth inhibition,[3]; at 33.0 µM,-1%
same,growth inhibition,[3]; at 100.0 µM,4%
same,growth inhibition,[4]; at 1.2 µM,-8%
same,growth inhibition,[4]; at 3.7 µM,-5%
same,growth inhibition,[4]; at 11.0 µM,-4%
same,growth inhibition,[4]; at 33.0 µM,-2%
same,growth inhibition,[4]; at 100.0 µM,-1%
same,growth inhibition,[5]; at 1.2 µM,-2%
same,growth inhibition,[5]; at 3.7 µM,1%
same,growth inhibition,[5]; [17],13%
same,growth inhibition,[5]; at 11.0 µM,3%
same,growth inhibition,[5]; at 33.0 µM,4%
same,growth inhibition,[5]; [18],23%
same,growth inhibition,[5]; at 50.0 µM,7.25%
same,growth inhibition,[5]; at 100.0 µM,13%
same,growth inhibition,[6]; at 1.2 µM,-4%
same,growth inhibition,[6]; at 3.7 µM,-2%
same,growth inhibition,[6]; [17],-15%
same,growth inhibition,[6]; at 11.0 µM,-3%
same,growth inhibition,[6]; at 33.0 µM,-3%
same,growth inhibition,[6]; [18],2%
same,growth inhibition,[6]; at 50.0 µM,14.7%
same,growth inhibition,[6]; at 100.0 µM,-2%
same,growth inhibition,[7]; at 1.2 µM,-2%
same,growth inhibition,[7]; at 3.7 µM,1%
same,growth inhibition,[7]; at 11.0 µM,2%
same,growth inhibition,[7]; at 33.0 µM,1%
same,growth inhibition,[7]; at 100.0 µM,7%
same,growth inhibition,[8]; [17],14%
same,growth inhibition,[8]; [18],25%
same,growth inhibition,[8]; at 50.0 µM,8.45%
same,growth inhibition,[9]; at 1.2 µM,-2%
same,growth inhibition,[9]; at 3.7 µM,-8%
same,growth inhibition,[9]; at 11.0 µM,1%
same,growth inhibition,[9]; at 33.0 µM,-1%
same,growth inhibition,[9]; at 100.0 µM,8%
same,growth inhibition,[10]; [17],14%
same,growth inhibition,[10]; [18],9%
same,growth inhibition,[10]; at 50.0 µM,5.05%
same,growth inhibition,[11]; at 1.2 µM,-5%
same,growth inhibition,[11]; at 3.7 µM,-3%
same,growth inhibition,[11]; [17],8%
same,growth inhibition,[11]; at 11.0 µM,-5%
same,growth inhibition,[11]; at 33.0 µM,0%
same,growth inhibition,[11]; [18],34%
same,growth inhibition,[11]; at 50.0 µM,10.9%
same,growth inhibition,[11]; at 100.0 µM,8%
same,growth inhibition,[12]; at 1.2 µM,-8%
same,growth inhibition,[12]; at 3.7 µM,-9%
same,growth inhibition,[12]; at 11.0 µM,-7%
same,growth inhibition,[12]; at 33.0 µM,-7%
same,growth inhibition,[12]; at 100.0 µM,-11%
same,growth inhibition,[13]; at 1.2 µM,-6%
same,growth inhibition,[13]; at 3.7 µM,-2%
same,growth inhibition,[13]; at 11.0 µM,-3%
same,growth inhibition,[13]; at 33.0 µM,-4%
same,growth inhibition,[13]; at 100.0 µM,1%
same,growth inhibition,[14]; at 1.2 µM,-1%
same,growth inhibition,[14]; at 3.7 µM,-6%
same,growth inhibition,[14]; at 11.0 µM,-8%
same,growth inhibition,[14]; at 33.0 µM,9%
same,growth inhibition,[14]; at 100.0 µM,9%
same,growth inhibition,[15]; [17],12%
same,growth inhibition,[15]; [18],51%
same,growth inhibition,[15]; at 50.0 µM,-0.75%
same,growth inhibition,[16]; at 1.2 µM,-7%
same,growth inhibition,[16]; at 3.7 µM,-1%
same,growth inhibition,[16]; at 11.0 µM,3%
same,growth inhibition,[16]; at 33.0 µM,0%
same,growth inhibition,[16]; at 100.0 µM,25%
